A549 viability: kills or reduces viability of A549 cells in Nrf2 counter-screen; A549 ARE-Fluc cells, CellTiter-Fluor viability, 18-24 h; Potency, µM (top dose mostly 46 µM), for the others: at the highest dose activity change, negative = cytotoxicity, actives largely listed as inhibitors; actives 0.16% (n = 390,000); also: % is scaled to controls: 0 for no effect and ±100 for the full control effect
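Cytotoxicity counterscreen: CellTiter-Fluor fluorescence was measured in A549 ARE_Fluc cells after 18-24 h of compound exposure in a concentration series. The subsequent BugLite luminescent read reports ARE-luciferase activity.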
HepG2 viability: counter-screen for TGF-b inhibitors: cytotoxicity in HepG2 cells; HepG2 CAGA-GFP viability, ATP luminescence, 18 h; actives 0.76% (n = 410,000); Potency, µM (doses to about 46.1 µM), for inactives: at the top dose activity change, negative = cytotoxicity, actives largely listed as cytotoxic
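HepG2 CAGA-GFP cells (1000/well, DMEM with 1% FBS) received compound, then TGF-beta at 500 pg/mL final, and were incubated 18 hours at 37 degrees C. Viability was read by CellTiter-Glo luminescence. Media-only wells were set as complete cell-killing and DMSO as no toxicity.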
TGFb SMAD3 inh: inhibitors of TGF-b signaling | Potency, µM (doses to about 46.1 µM), for the others: top-dose activity, negative = inhibition, usual class: inhibitors | actives 1.2% (n = 410,000) | HepG2 CAGA-GFP TGF-b/SMAD3 reporter, GFP fluorescence, 18 h; TGF-beta stimulated, 500 pg/mL final; also: % is scaled to controls: 0 for no effect and ±100 for the full control effect; nearly all actives have a fitted effect of over 65% in size
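First, reporter cells (HEPG2 CAGA-GFP) rested 2 h at 37 degrees C. Next, compounds were pinned in and TGF-beta added to 500 pg/mL final. After 18 h, GFP was imaged per cell and summed per well.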
Nrf2 block: Nrf2 pathway inhibition | A549 ARE-Fluc reporter, luciferase luminescence, 18-24 h | Potency, µM (highest dose often 46 µM), for the others: at the top dose activity change, negative = inhibition, actives largely listed as inhibitors | actives 2.1% (n = 360,000) | AID 504444; also: % is scaled to controls: 0 for no effect and ±100 for the full control effect; nearly all actives have a fitted effect of over 60% in size
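In this cell-based qHTS, ARE-driven firefly luciferase in A549 cells reports Nrf2 activity; the luminescent signal after BugLite lysis is the measured value, with a prior CellTiter-Fluor read for cell health.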
ATXN viability: reduces viability in counter-screen for ATXN expression inhibitors | Potency, µM (series often up to 56.7 µM), most hits filed as cytotoxic | S2 cells (HEK-293 line with an ATXN2-luciferase reporter) viability, CellTiter-Fluor protease fluorescence, 24 h | actives 0.49% (n = 400,000); also: nearly all actives have a fitted effect of over 40% in size
ATXN2 expr inh: ATXN2 expression inhibition. HEK-293 ATXN2-luciferase reporter, luminescence, 24 h. Potency, µM (top dose mostly 57 µM), for inactives: top-dose activity change, negative = inhibition, actives largely listed as inhibitors. actives 0.72% (n = 360,000); also: % is scaled to controls: 0 for no effect and ±100 for the full control effect; nearly all actives have a fitted effect of over 55% in size
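ATXN2-luciferase reporter cells (luciferase flanked by upstream and downstream ATXN2 gene portions) were treated 24 h at 37 °C with compounds at up to 57 uM. SteadyGlo luminescence gave expression; GF-AFC fluorescence gave viability.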
Active calls of the source: *. In the library only some 3.8% were active in any assay of this set; here they are far more common. Calls follow the shape of the dose curve; as a rule, active = well fitted curve in the direction sought with a large enough effect; inconclusive = small, poorly fitted or top-dose-only effect, or another doubt; inactive = no such curve, though single readings can be large; an effect the other way counts as inactive or inconclusive. Potency is read from the fitted curve at half-maximal effect.

Cc1ccc(NS(=O)(=O)c2csc(C(N)=O)c2)cc1C was read as A549 viability -14%, HepG2 viability 2%, TGFb SMAD3 inh 2%, Nrf2 block 16µM*, ATXN viability inactive and ATXN2 expr inh -2%.
For CCOc1ccc(Nc2oc(-c3cccs3)nc2C#N)cc1 the results were A549 viability -20%, HepG2 viability -19%, TGFb SMAD3 inh -1%, Nrf2 block 16µM*, ATXN viability inactive and ATXN2 expr inh 2%.
Screening CCOc1ccc(OCc2cccc(C(=O)O)c2)cc1 returned A549 viability -5%, HepG2 viability -67%, TGFb SMAD3 inh -5%, Nrf2 block inconclusive, ATXN viability inactive and ATXN2 expr inh 0.28µM*.
COC(C(=O)NNS(=O)(=O)c1ccccc1[N+](=O)[O-])c1ccccc1 (stereo not drawn) was read as A549 viability -3%, HepG2 viability -11%, TGFb SMAD3 inh 6%, Nrf2 block -8%, ATXN viability inactive and ATXN2 expr inh 5%.
For FC(F)(F)c1ccccc1Cc1c(-c2ccco2)nc2ccc(Br)cn12 the results were HepG2 viability -95%, TGFb SMAD3 inh inconclusive, ATXN viability inconclusive and ATXN2 expr inh inconclusive.
Screening CCC(CC)COC(=O)C1=C(C)NC(=O)NC1c1ccc(N(C)C)cc1 (stereo not drawn) returned A549 viability 1%, HepG2 viability 7.9µM*, TGFb SMAD3 inh inconclusive, Nrf2 block inconclusive and ATXN viability inactive.
`CCS(=O)(=O)c1c(Nc2ccc(F)c(Cl)c2)sc(C(=O)c2ccccc2)c1N` gave A549 viability inconclusive, HepG2 viability -13%, TGFb SMAD3 inh inconclusive and Nrf2 block 21µM*.
`CCOC(=O)c1cccc(NC(=O)CC2C(=O)N(c3ccc(C)cc3)C(=O)N2Cc2cccc(OC)c2)c1` (stereo not drawn) gave A549 viability 4%, HepG2 viability -34%, TGFb SMAD3 inh inconclusive and Nrf2 block inconclusive.
Screening O=S(=O)(c1ccc(F)c(F)c1)N1CCN(CCc2ccccc2)CC1 returned A549 viability 0%, HepG2 viability 12%, TGFb SMAD3 inh -20%, Nrf2 block 23µM*, ATXN viability inactive and ATXN2 expr inh -33%.
CC(=O)C1=C(c2ccc(Cl)c(Cl)c2)N(C(C)=O)n2c(nnc2-c2ccccc2)S1 was read as A549 viability 4%, HepG2 viability 6% and TGFb SMAD3 inh inconclusive.
For C[C@@H]1CN([C@H](C)CO)C(=O)c2c(c3ccccc3n2C)-c2ccccc2CO[C@H]1CN(C)Cc1cccc(C(=O)O)c1 the results were HepG2 viability 4%, TGFb SMAD3 inh -1%, ATXN viability inactive and ATXN2 expr inh 11%.
For CN(CCCS(=O)(=O)[O-])c1ccc(/C=C/c2ccc3ccccc3[n+]2C)cc1 the results were A549 viability -10%, HepG2 viability 2%, TGFb SMAD3 inh -11%, Nrf2 block -34% and ATXN viability inactive.
Screening COCCNC(=S)N/N=C(\C)c1ccccc1O returned A549 viability -8%, HepG2 viability -95%, TGFb SMAD3 inh 5.6µM*, Nrf2 block 1%, ATXN viability inactive and ATXN2 expr inh 9%.
Cc1ccc(S(=O)(=O)N(C)CCCC(=O)Nc2ccc(C)cc2C)cc1 was read as A549 viability -2%, HepG2 viability -19%, TGFb SMAD3 inh inconclusive, Nrf2 block -16%, ATXN viability inactive and ATXN2 expr inh -4%.
Screening CCCCCCN1C[C@H](O)[C@@H](n2cc(-c3ccc(F)cc3)nn2)C[C@@H]1c1ccccc1 returned HepG2 viability -102%, TGFb SMAD3 inh inconclusive, ATXN viability 18µM* and ATXN2 expr inh -33%.

Assay outcomes from PubChem BioAssay.
